Pf apPOL inh = Pf-apPOL DNA polymerase inhibition; Recombinant Pf-apPOL, molecular beacon fluorescence, 1.5 h; inhibition, % at 10 µM; 210,000 tested, 0.25% active
mHTT-CaM PPI inh = mHTT-calmodulin interaction abrogation; AID 1671202; AlphaScreen His-mHTT/GST-CaM binding, luminescence; 190,000 tested, 3.6% active; inhibition, % at 15 µM; P42858
Each line names hits and unclear results; the compound was inactive in the other large screens; ! = a repeat was not active. Many of the other results were omitted from the sample, so hits are more common in it than they were. Cut-off read from the data, not from the text of the source: active = inhibition above about 50%; inactive = the rest.

Fc1ccc(N2Cc3ccccc3C2)cc1	none (no result: Pf apPOL inh)
COc1cccc(C2(O)CC(C(F)(F)F)=NN2C(=O)c2ccccc2[N+](=O)[O-])c1 (stereo unspecified)	none
O=C(Cn1c(=O)oc2ccccc21)Nc1nnc(-c2ccco2)o1	none
COc1ccc(-c2[nH]nc3c2C2(C(=O)N(CC(=O)O)c4ccccc42)C(C#N)=C(N)O3)cc1 (stereo unspecified)	Pf apPOL inh 72
Cc1ccc(NC(=O)N2CC3CCCN3c3ccccc32)cc1 (stereo unspecified)	mHTT-CaM PPI inh 59
Cc1nc(C)c(Cc2ccc(Cl)cc2)c(N2CCN(S(C)(=O)=O)CC2)n1	none
CC(=O)c1ccc2c(c1)C1C=CCC1C(c1ccc(Cl)cc1Cl)N2 (stereo unspecified)	none
CCC1=NN(C(=O)c2ccc(C)cc2)C(O)(c2ccc(Br)cc2)C1 (stereo unspecified)	mHTT-CaM PPI inh 70
CCCN1C(=O)Cc2ccccc2C1C(=O)NCc1cccs1 (stereo unspecified)	none
CCC(C)Oc1ccc(/C=C2/NC(=O)N(Cc3ccc(Cl)cc3)C2=O)cc1 (stereo unspecified)	none
O=C1CCC(C(=O)NCC23CC4CC(CC(C4)C2)C3)N1 (stereo unspecified)	none (no result: Pf apPOL inh)
CCOc1cc(/C=C(\C#N)c2nn(-c3ccccc3)c(N)c2C#N)cc(Br)c1OC	mHTT-CaM PPI inh 56
COc1ccc(CNC(=O)Nc2ccc3nc(N4CCN(C)CC4)cc(C)c3c2)cc1OC	none
Cc1ccccc1-c1noc(C2CCN(CC(=O)Nc3c(C)cccc3C)CC2)n1	none
Cc1cccc(NC(=O)N2CCCC2c2ccccc2F)c1C (stereo unspecified)	none
CCOc1cc(/C=C2/C(=O)ON=C2C)ccc1OCc1ccc(Cl)cc1	none
COc1cc(O)c(C(CCN2CCCC2)c2ccc(N(C)C)cc2)c(OC)c1 (stereo unspecified)	mHTT-CaM PPI inh 60
CS(=O)(=O)n1nccc1C=Cc1cccs1	none (no result: mHTT-CaM PPI inh)
Nc1sc(SCC(=O)NCc2ccc(F)cc2)nc1-c1ccccc1	mHTT-CaM PPI inh 91
O=C(Nc1cccc(F)c1)N1CCn2cccc2C1Cc1ccccc1 (stereo unspecified)	none
CN(C(=O)c1nn2c(c1Cl)NC(c1cccs1)CC2C(F)(F)F)C1CCCCC1 (stereo unspecified)	mHTT-CaM PPI inh 77.0
CC(C)c1ccc(C2Nc3ccc4ncccc4c3C3=C2C(=O)CCC3)cc1 (stereo unspecified)	mHTT-CaM PPI inh 65
CCCC(=O)NC(c1ccc(OC)cc1)c1ccc2cccnc2c1O (stereo unspecified)	mHTT-CaM PPI inh 100.0
COc1ccc(-n2c(C)ccc2C)c(N)c1	mHTT-CaM PPI inh 54
CCN(CC)c1ccc(C#N)cc1	none (no result: mHTT-CaM PPI inh)
Cc1cc(C)c(C)c(S(=O)(=O)NCC2CCCO2)c1C (stereo unspecified)	none (no result: Pf apPOL inh)
CCN1CCN(C(=O)C2CCCN(c3nccc(C)n3)C2)CC1 (stereo unspecified)	none
O=C(Nc1ccc(F)cc1)N1CCn2cccc2C1Cc1ccccc1 (stereo unspecified)	mHTT-CaM PPI inh 69
CCn1c(C)nc2c1CN(CC(=O)NCCCN1CCCc3ccccc31)CC2	none
CCCc1noc(-c2cccnc2N2CCCN(Cc3ccc(F)cc3)CC2)n1	none
CCC1=NS(=O)(=O)c2cccnc2N1c1ccc(C)cc1F	none
Cc1cc(NS(=O)(=O)c2ccc(Nc3nc(-c4c(C)nc5ncccn45)cs3)cc2)no1	none
Cc1ccc(CN2CCc3nc(Nc4ccc5c(c4)OCCO5)ncc3C2)cc1	mHTT-CaM PPI inh 73
O=C(Oc1ccc2c(c1)OC(=Cc1ccc3c(c1)OCO3)C2=O)c1ccco1	none
CCCCSc1nnc2c(n1)OC(c1cccnc1)Nc1ccccc1-2 (stereo unspecified)	none
CCn1c(N2CCC(C(=O)NCc3cccc(Cl)c3)CC2)cc(=O)n(C)c1=O	mHTT-CaM PPI inh 59
O=C(O)CN(C1CCCCC1)S(=O)(=O)c1ccc(Br)cc1	Pf apPOL inh 68
CC1C(=O)N(Cc2cn(CC3CCCCC3)nn2)CCS(=O)(=O)N1Cc1ccc(-c2ccncc2)cc1 (stereo unspecified)	none
CCOc1ccc(Nc2ccc(S(=O)(=O)NC)cc2[N+](=O)[O-])cc1	none
COc1cccc(CN2CCc3nc(Nc4ccc5c(c4)OCCO5)ncc3C2)c1OC	none
COc1ccc(CNc2ccc(F)cc2C)cc1	none
Cc1ccccc1C(=O)Nc1sc2c(c1C(=O)NCc1cccnc1)CCC2	none
CCCN1CCN(c2ncc3c(n2)CCN(Cc2cc(Br)cs2)C3)CC1	none
CC(C)CNC(=O)C1CC(=O)N(CCc2c[nH]c3ccc(Cl)cc23)C1 (stereo unspecified)	none
Cc1ccc2ccc(C(Nc3ccccn3)c3ccc(O)cc3)c(O)c2n1 (stereo unspecified)	mHTT-CaM PPI inh 93.1
O=C(Cc1cccs1)NC1CC(=O)N(C2CC2)C1 (stereo unspecified)	none
O=[N+]([O-])c1cccc(-c2csc(CS(=O)(=O)c3cccs3)n2)c1	none (no result: mHTT-CaM PPI inh)
Nc1ccc(Oc2ccc(N)c(N)c2)cc1	mHTT-CaM PPI inh 88
CC(=O)c1cccc(NS(=O)(=O)c2ccc(C)c([N+](=O)[O-])c2)c1	none
CC(Oc1ccc(Cl)cc1Cl)C(=O)NC1=NN(c2ccccc2)C(=O)C1 (stereo unspecified)	mHTT-CaM PPI inh 68
C=C1CCN([C@@H](Cc2ccccc2)C(=O)NCc2ccc(Cl)c(Cl)c2)S(=O)(=O)c2ccccc21	none
CCOc1ccc(S(=O)(=O)N=C2C=C(Nc3ccccc3)C(=O)c3ccccc32)cc1	mHTT-CaM PPI inh 90
CN(C)C(=O)C1CC(=O)N(c2ccccc2)C1 (stereo unspecified)	none
O=C1c2ccccc2C(=O)c2c1oc1c3c(ccc21)OCN(Cc1ccco1)C3	mHTT-CaM PPI inh 93
CCOc1cc(/C=C2\NC(=O)NC2=O)cc(Br)c1OCC	none
CC(C)(O)C#Cc1ccc(C=NOC(=O)Nc2ccc(Cl)cc2)cc1	none (no result: mHTT-CaM PPI inh)
CCN(c1ccc(C)c(C)c1)S(=O)(=O)c1ccc2c(c1)CC(C)N2C(C)=O (stereo unspecified)	mHTT-CaM PPI inh 70.0
COc1ccc(C)cc1NC(=O)C(NS(=O)(=O)c1cccs1)C(C)C (stereo unspecified)	none
CCC(C)c1ccccc1OCC(O)CNC(C)(C)C(C)(C)C (stereo unspecified)	mHTT-CaM PPI inh 100
c1ccc(-n2ncc3c(NCc4cccs4)ncnc32)cc1	none
Cc1cccc(Cn2cnc3c2c(=O)n(C2CC2)c(=O)n3-c2cccc(C)c2)c1	none
Cc1noc(C)c1C1CCCN1Cc1cn[nH]c1-c1ccccc1 (stereo unspecified)	none
O=S(=O)(c1ccc(Br)s1)N1CCC(c2ccncc2)CC1	none
COc1ccc(Cl)cc1NC(=O)N1CCN(Cc2nc(-c3ccco3)cs2)CC1	mHTT-CaM PPI inh 63.6
COc1cc(C2C(C#N)=C(N)Oc3n[nH]c(C(F)(F)F)c32)cc(OC)c1OC (stereo unspecified)	none
CCOc1cc(/C=C2\C(=O)Nc3ccc(Br)cc32)c(Br)cc1OC	none
Cc1ccc(Nc2nc(-c3ccc([N+](=O)[O-])cc3)cs2)cc1C	mHTT-CaM PPI inh 75
Cc1ccccc1Cn1cnc2c1c(=O)n(C(C)C)c(=O)n2-c1cccc(F)c1	none
FC(F)Oc1ccc(-c2cc3ccccn3c2)cc1	none
CC1(C)CC(N(CCCO)C(=O)c2ccccc2)CCO1 (stereo unspecified)	none
O=C(CCC1CCCN(c2cc(NC3CC3)ncn2)C1)NCCc1cccnc1 (stereo unspecified)	none
CN1c2cc(F)ccc2C(=O)NC12CCN(C(=O)Nc1ccc3c(c1)OCO3)CC2	none
O=[N+]([O-])c1ccc2nc(SCc3ccccc3F)sc2c1	none
C=CCOc1ccc(C(Nc2ccccn2)c2ccc3ccc(C)nc3c2O)cc1 (stereo unspecified)	mHTT-CaM PPI inh 67.0
Fc1ccccc1N1CCN(Cc2cccc(OCc3ccccc3)c2)CC1	none
CCC(C(=O)OC1(C(C)=O)CCC2C3C=CC4=CC(=O)CCC4(C)C3CCC21C)c1ccccc1 (stereo unspecified)	none
Cc1ccc(N2C(=O)CC(N3CCN(c4ccccn4)CC3)C2=O)cc1Cl (stereo unspecified)	none
CC(C)(C)CC(C)(C)N=C1Nc2ccccc2N[C@]12C[C@H]1CCCC(=O)N3CC[C@@H](C2)[C@@H]13	none

Assay outcomes as filed in PubChem BioAssay.
